# Results taken from PubChem BioAssay.
# Activity calls are given as the source filed them. Rule as the data show it, unless noted: active = inhibition above about 80%; inactive = the rest.
# Tests used:
# [1] = viability loss with induced miR-34 in A549 – imaging, A549 dox-inducible miR-34, nuclei and caspase counts, primary screen (AID 1347080;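 active = compounds whose cell count with miR-34 switched on is under 0.7 times the count with it off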); conditions: A549 miR-34 inducible, Hoechst nuclei count, 48 h
# [2] = MELAS cybrid and Rieske KO viability enhancers – cell-based, MELAS cybrids, Rieske KO mouse fibroblasts, CellTiter-Glo, primary screen (AID 1508586;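 active = mean z-score across replicates of 1.96 or higher in either the MELAS or the Rieske mutant cell line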;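 also: z relative to plate mean and SD of compound and empty wells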); conditions: low glucose
# [3] = growth inhibition, single agent or in combination, cell-based, chromothripsis tumors, cisplatin or BGB combos (AID 1671449); conditions: LFS_MB_P medulloblastoma cells;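 also: cells exposed for 96 hours; 0% = vehicle DMSO and 100% = killing by high DMSO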
# [4] = growth inhibition, single agent and combos, cell-based, chromothripsis tumors, cisplatin or BGB combos (AID 1671450); conditions: HDN33 neuroblastoma cells, stronger effect = higher value;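 also: cells exposed to compound for four days; 0% = vehicle DMSO and 100% = cell killing by high DMSO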
# [5] = growth inhibition, single agents and combos, ICB984, cell-based, cisplatin or BGB combos, synergistic combos for chromothripsis tumors (AID 1671451; call rule not given here;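 also: cells exposed for 96 hours before readout; 0% = vehicle DMSO and 100% = killing by high DMSO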); conditions: ICB984 medulloblastoma cells, drug combinations, stronger effect = higher value
# [6] = growth inhibition, single agents and combos, LFS_MB_1R, cell-based, cisplatin or BGB combos, synergistic combos for chromothripsis tumors (AID 1671452); conditions: LFS_MB_1R medulloblastoma cells, stronger effect = higher value;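 also: cells exposed for 96 hours before readout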
# [7] = growth inhibition, single agents and combos, HTB85, cell-based, BGB or cisplatin IC20 combos, synergistic combos for chromothripsis tumors (AID 1671453); conditions: HTB85 osteosarcoma cells, drug combinations, stronger effect = higher value;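 also: cells exposed for 96 hours before readout; 0% = vehicle DMSO and 100% = high DMSO killing control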
# [8] = growth inhibition, single agents and combos, CRL2098, cell-based, BGB or cisplatin IC20 combos, synergistic combos for chromothripsis tumors (AID 1671454); conditions: CRL2098 osteosarcoma cells, drug combinations, stronger effect = higher value;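 also: cells exposed for 96 h before readout; 0% = vehicle DMSO and 100% = killing by high DMSO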
# [9] = growth inhibition, single agents and combos, HD-MB03, cell-based, BGB or cisplatin IC20 combos, synergistic combos for chromothripsis tumors (AID 1671455; in the data active = inhibition above about 83%;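 also: 0% = vehicle DMSO and 100% = high DMSO as cytotoxic control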); conditions: HD-MB03 medulloblastoma cells, stronger effect = higher value
# [10] = growth inhibition, single agents and combos, UWB1.289, cell-based, BGB or cisplatin combos, synergistic combos for chromothripsis tumors (AID 1671456); conditions: UWB1.289 ovarian carcinoma cells, stronger effect = higher value;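 also: cells exposed to compound for four days; 0% = vehicle DMSO and 100% = killing by high DMSO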
# [11] = growth inhibition, single agents and combos, LFS_MB_2R, cell-based, cisplatin combos, synergistic combos for chromothripsis tumors (AID 1671457); conditions: LFS_MB_2R medulloblastoma cells, stronger effect = higher value;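 also: cells exposed to compound for four days before readout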
# [12] = growth inhibition, MDA-MB-436, cell-based, BGB or cisplatin combos, synergistic combos for chromothripsis tumors (AID 1671458; call rule not given here;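 also: cells exposed for 96 hours; 0% = vehicle DMSO and 100% = killing by high DMSO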); conditions: MDA-MB-436 breast carcinoma growth inhibition, drug combinations, stronger effect = higher value
# [13] = UWB1.289_BRCA1 ovarian cancer growth, cell-based, BGB or cisplatin combinations (AID 1671459); conditions: UWB1.289 BRCA1 ovarian carcinoma, drug combinations, stronger effect = higher value
# [14] = drug combination toxicity in non-malignant astrocytes – cell-based, BGB or cisplatin IC20 combos, cytotoxicity control for chromothriptic childhood tumor combination screen (AID 1671460); conditions: Human astrocytes, viability inhibition, drug combinations, at 0.5 µM, stronger effect = higher value;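 also: cells exposed to compounds for 96 hours before viability readout; 0% = vehicle and 100% = killing control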
# [15] = BT084 cell growth, single and combined drugs, ICGC_MB145, cisplatin and BGB IC40 combos (AID 1671461); conditions: BT084 medulloblastoma cells, drug combinations, stronger effect = higher value;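 also: cells exposed to drugs for 96 hours; 0% = vehicle DMSO and 100% = high DMSO full killing control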
# [16] = RCMB18 cell growth, single agent and combined, cisplatin and BGB IC40 combos (AID 1671462); conditions: RCMB18 medulloblastoma cells, stronger effect = higher value;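 also: cells exposed to compound for four days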
# [17] = CRL1545 cell growth, single agent and combined, cisplatin and BGB IC20 combos (AID 1671464); conditions: CRL1545 osteosarcoma cells, stronger effect = higher value;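 also: cells exposed to compound for 96 hours before readout; 0% = vehicle DMSO and 100% = high DMSO killing control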
# [18] = compounds altering viability of human ES cells (AID 493140; call rule not given here;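 also: cells exposed to compounds for four days before counting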); conditions: human embryonic stem cell survival screen; stronger effect = higher value
# [19] = P. berghei load reduction in hepatocytes – cell-based, HepG2, luciferase luminescence, HepG2 viability, primary screen (AID 624349; in the data active = parasite load remaining mostly below about 12%, no sharp cut-off; inactive = mostly above about 10%;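 also: 100% = mean of DMSO negative control wells on the same plate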); conditions: P. berghei liver stage in HepG2, luciferase luminescence, concentration not given here; parasite load remaining: stronger effect = lower value; viability: measured here: HepG2 viability without parasites
# [20] = stronger effect = lower value, cell number ratio, induced over uninduced
# [21] = measured here: relative caspase fold change +Dox/-Dox
# [22] = measured here: total cells with miR-34 induction, stronger effect = lower value
# [23] = measured here: total cells without miR-34 induction
# [24] = MELAS cybrid survival, CellTiter-Glo 48 h, stronger effect = higher value
# [25] = Rieske KO mouse fibroblast survival, CellTiter-Glo 72 h
# [26] = measured here: combination with BGB IC40, at 0.05 µM
# [27] = measured here: with BGB IC20 combination, at 0.5 µM
# [28] = measured here: with cisplatin IC20 combination, at 0.5 µM
# [29] = measured here: combination with cisplatin, at 0.5 µM
# [30] = measured here: combination with cisplatin, at 5 µM
compound,measurement,setting,value
CC1OC(n2cc(F)c(=O)[nH]c2=O)C(O)C1O (configuration not stated),fold change,[1]; [20],0.451 (active)
same,fold change,[1]; [21],2.09
same,cell count,[1]; [22],2920
same,cell count,[1]; [23],6480
same,z-score,[2]; [24],-0.306 (inactive)
same,z-score,[2]; [25],0.652
same,inhibition,"[3]; at 0.5 µM, stronger effect = higher value",-9.42% (inactive)
same,inhibition,"[3]; measured here: combination with BGB IC20, at 0.005 µM",-7.8%
same,inhibition,"[3]; measured here: combination with BGB IC40, at 0.005 µM",-40.7%
same,inhibition,[3]; [26],-29.6%
same,inhibition,"[3]; measured here: combination with cisplatin, at 0.5 µM, stronger effect = higher value",-29.8%
same,inhibition,"[3]; measured here: combination with cisplatin, at 5 µM, stronger effect = higher value",-27.3%
same,inhibition,"[4]; BGB combo, at 5 µM",-8.24%
same,inhibition,[4]; at 0.5 µM,-30.6% (inactive)
same,inhibition,"[4]; cisplatin combo, at 5 µM",-12.9%
same,inhibition,[4]; [27],-22.1%
same,inhibition,[4]; [28],-19.8%
same,inhibition,"[4]; single agent, at 5 µM",-20.3%
same,inhibition,"[5]; BGB IC20 combo, at 0.005 µM",-5.88%
same,inhibition,"[5]; BGB IC40 combo, at 0.005 µM",-26.6%
same,inhibition,"[5]; BGB IC40 combo, at 0.05 µM",-7.54%
same,inhibition,[5]; at 0.5 µM,-15.5% (inactive)
same,inhibition,"[5]; cisplatin combo, at 0.05 µM",-10.5%
same,inhibition,"[5]; cisplatin combo, at 0.5 µM",-3.76%
same,inhibition,"[5]; cisplatin combo, at 5 µM",-40.8%
same,inhibition,"[5]; measured here: 5 uM single agent, at 5 µM",-21.2%
same,inhibition,[6]; at 0.5 µM,-23.1% (inactive)
same,inhibition,[6]; [26],-35.1%
same,inhibition,[6]; [29],-21.6%
same,inhibition,[6]; [30],-58.4%
same,inhibition,[7]; at 0.5 µM,-23.8% (inactive)
same,inhibition,"[7]; measured here: with BGB IC20, at 0.5 µM",-38.6%
same,inhibition,"[7]; measured here: with BGB IC20, at 5 µM",-31%
same,inhibition,"[7]; measured here: with cisplatin IC20, at 0.5 µM",-26.6%
same,inhibition,"[7]; measured here: with cisplatin IC20, at 5 µM",-40.3%
same,inhibition,"[7]; single agent, at 5 µM",-22%
same,inhibition,[8]; at 0.5 µM,-5.43% (inactive)
same,inhibition,"[8]; measured here: combination with BGB at IC20, at 0.5 µM",-21.1%
same,inhibition,"[8]; measured here: combination with cisplatin at IC20, at 0.5 µM",-73.9%
same,inhibition,[9]; at 0.5 µM,-15.3% (inactive)
same,inhibition,"[9]; measured here: combo with BGB at IC20, at 0.5 µM",-17.8%
same,inhibition,"[9]; measured here: combo with cisplatin at IC20, at 0.5 µM",-10.3%
same,inhibition,[10]; at 0.5 µM,-6.51% (inactive)
same,inhibition,"[10]; measured here: inhibition with BGB combination, at 0.05 µM",-35.5%
same,inhibition,"[10]; measured here: inhibition with cisplatin combination, at 0.05 µM",-17.5%
same,inhibition,[11]; at 0.5 µM,-17.7% (inactive)
same,inhibition,[11]; [29],-12.9%
same,inhibition,[11]; [30],-95.4%
same,inhibition,[12]; at 0.5 µM,-32.6% (inactive)
same,inhibition,"[12]; measured here: BGB combination, at 0.5 µM",-38.6%
same,inhibition,"[12]; measured here: BGB combination, at 5 µM",-19.2%
same,inhibition,"[12]; measured here: cisplatin combination, at 0.5 µM",-54.4%
same,inhibition,"[12]; measured here: cisplatin combination, at 5 µM",12%
same,inhibition,"[13]; BGB combination, concentration series, at 5 µM",-3.82%
same,inhibition,[13]; at 0.5 µM,-19.6% (inactive)
same,inhibition,"[13]; cisplatin combination, concentration series, at 5 µM",4%
same,inhibition,[14],-18.2% (inactive)
same,inhibition,[14]; measured here: combo with BGB IC20,-17.6%
same,inhibition,[14]; measured here: combo with cisplatin IC20,-13.1%
same,inhibition,[15]; at 0.5 µM,-33.9% (inactive)
same,inhibition,"[15]; cisplatin combination, at 0.5 µM",-18.2%
same,inhibition,"[15]; cisplatin combination, at 5 µM",3.57%
same,inhibition,"[15]; measured here: BGB IC40 combination 0.05 uM, at 0.05 µM",-9.17%
same,inhibition,"[15]; single agent, at 5 µM",-31.7%
same,inhibition,[16]; at 0.5 µM,-20.6% (inactive)
same,inhibition,"[16]; cisplatin combo, at 5 µM",-44.8%
same,inhibition,"[16]; measured here: BGB IC40 combination, at 0.05 µM",-8.2%
same,inhibition,[16]; [29],-22.5%
same,inhibition,"[16]; single agent, at 5 µM",-11.4%
same,inhibition,[17]; at 0.5 µM,-45.1% (inactive)
same,inhibition,[17]; [27],-21.9%
same,inhibition,[17]; [28],-60.2%
same,inhibition,"[17]; single agent, at 0.05 µM",-41.1%
same,inhibition,"[17]; single agent, at 5 µM",-1.1%
CC1CS(=O)(=O)CCN1N=Cc1ccc([N+](=O)[O-])o1 (configuration not stated),survival,[18],3.75 (inactive)
same,parasite load remaining,[19],67.6% (inactive)
same,viability,[19],75.5%
same,fold change,[1]; [20],0.925 (inactive)
same,fold change,[1]; [21],0.621
same,cell count,[1]; [22],8950
same,cell count,[1]; [23],9680
same,z-score,[2]; [24],-0.298 (inactive)
same,z-score,[2]; [25],-0.374
CC[N+](CC)(CC)CCC(O)(c1ccccc1)C1CCCCC1 (configuration not stated),survival,[18],3.08 (inactive)
same,parasite load remaining,[19],97.4% (inactive)
same,viability,[19],92.1%
same,fold change,[1]; [20],0.878 (inactive)
same,fold change,[1]; [21],0.741
same,cell count,[1]; [22],8200
same,cell count,[1]; [23],9350
same,z-score,[2]; [24],-0.675 (inactive)
same,z-score,[2]; [25],-0.626
